Source: PubChem BioAssay (National Center for Advancing Translational Sciences (NCATS))
A selection: hits, their analogues and other compounds. The true share with any hit is near 0.92%.
APEX1 inh – blocks human APE1 abasic DNA cleavage; recombinant APE1, TAMRA/BHQ-2 abasic DNA cleavage fluorescence; P27695; actives 0.35% (n = 350,000); Potency, µM (top dose mostly 65.8 µM), without a hit: at the highest dose activity change, negative = inhibition, hits mostly inhibitors;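 further: plate controls were vehicle for no effect and reference inhibitor for full effect; nearly all actives have a fitted effect of over 55% in size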
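Kinetic fluorescence read (525 ex/598 em nm, three reads 60 s apart) of AP-site incision; signal = third minus first read. Enzyme 0.75 nM, dual-labelled THF duplex 50 nM, compound preincubation 15 min RT.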
TDP1 block – inhibitors of human tyrosyl-DNA phosphodiesterase TDP1. Q9NUW8. Potency, µM (series often up to 130 µM), for inactives: at the highest dose activity change, negative = inhibition, most hits filed as inhibitors. actives 0.28% (n = 350,000). recombinant TDP1, AlphaScreen DNA substrate cleavage; further: nearly all actives have a fitted effect of over 40% in size
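AlphaScreen read-out: signal falls as enzyme removes the 3' tyrosine-FITC from a 5'-biotinylated DNA oligo (15 nM, 5 min, RT). Enzyme was E. coli-made recombinant Tdp1 at 1 nM, exposed to compound for 15 min beforehand; beads 10 ug/ml, 10 min.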
RECQ1 inh – inhibitors of human RECQ1 DNA helicase | actives 0.54% (n = 240,000) | P46063 | RECQ1 DNA unwinding, red fluorescence kinetic read | Potency, µM (doses to about 57.3 µM), for inactives: at the highest dose activity, negative = inhibition, actives largely listed as inhibitors;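 further: plate controls were vehicle for no effect and no enzyme for full effect; nearly all actives have a fitted effect of over 30% in size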
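50 nM RECQ1T1 preincubated 15 min with compound in Tris pH 8.0 buffer with MgCl2, DTT, Tween-20 and 2.5 ug/ml poly(dI-dC); started with 200 nM TAMRA/BHQ-2 forked duplex and 2 mM ATP. Unwinding read as fluorescence (525/598 nm), two reads 2 h apart.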
FEN1 inh – inhibitors of human flap endonuclease 1; Recombinant FEN1 flap cleavage, fluorescence, 15 min; actives 0.35% (n = 390,000); Potency, µM (titrated, usually from 114 µM), without a hit: at the highest dose activity change, negative = inhibition, most hits filed as inhibitors; further: nearly all actives have a fitted effect of over 65% in size
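Enzyme 10 nM, 15 min RT preincubation with compound; start with substrate 50 nM final; reads at 0 and 15 min; qHTS titration, four-parameter Hill fit.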
BLM inh – Bloom syndrome helicase (human) inhibition. P54132. recombinant BLM DNA unwinding, fluorescence dequenching. actives 0.2% (n = 350,000). Potency, µM (highest dose often 56.1 µM), for inactives: at the top dose activity change, negative = inhibition, hits mostly inhibitors;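 further: plate controls were vehicle for no effect and no enzyme for full effect; nearly all actives have a fitted effect of over 35% in size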
The depositor's hits bear a star; i = inactive; ? = inconclusive; . = not tested or not shown; [ ] = dose if it differs, or a comment. The call rests on the fitted dose curve; in most records, active means well fitted curve in the direction sought with a large enough effect; inconclusive means small, poorly fitted or top-dose-only effect, or another doubt; inactive means no such curve, though single readings can be large; an effect the other way counts as inactive or inconclusive. Unless noted, on the % scale 0 is the no-effect control and ±100 the full control effect; potency means the concentration at half of the fitted maximal effect.

SMILES	APEX1 inh	TDP1 block	RECQ1 inh	FEN1 inh	BLM inh
CCOc1ccc(NC(=O)CSC2=Nc3ccccc3C3=NC(Cc4ccccc4)C(=O)N23)cc1 (configuration not stated)	.	-1%	.	-13%	-1%
O=C(O)COc1ccc(OCCNC[C@H](O)COc2ccccc2)cc1	14%	6%	i	.	.
CCC1CC=CC2C1C(=O)N(Cc1ccccc1)C2c1ccc2ccccc2c1 (configuration not stated)	-5%	6%	0%	-18%	-8%
CCN(CC)c1ccc(CNS(=O)(=O)c2cc3c(cc2C)NC(=O)CO3)cc1	.	3%	.	16%	-2%
COCCN(C(=O)c1cc2c(s1)CCC2)c1c(N)n(CC(C)C)c(=O)[nH]c1=O	-7%	?	.	-2%	.
COc1ccc(CCCCCCOCc2ccccc2)cc1	-13%	20µM*	.	4%	.
O=C(N/N=C/c1ccncc1)c1cc2c(ccc3ccccc32)o1	13%	.	-15%	-18%	1%
O=C(CCN1C(=O)/C(=C\c2ccco2)SC1=S)Nc1ccc(C(=O)O)c(O)c1	?	.	.	18µM*	-8%
CCOC(=O)c1ccc(N2C(=O)c3[nH]nc(-c4ccccc4)c3C2c2ccc(CC)cc2)cc1 (configuration not stated)	.	9%	.	-4%	-14%
COc1cc(OC)c2c(=O)c(O)c(-c3ccc(OC)c(OC)c3)oc2c1	0%	10%	-23%	.	-3%
CC(C)Oc1ccc(CNC(=O)CCCN2C(=O)c3cccnc3Oc3ccc(Cl)cc32)cc1	.	1%	.	8%	-4%
CC(C)C[C@H](NC(=O)[C@H](CCCCN)NC(=O)[C@H](CCC(N)=O)NC(=O)[C@H](Cc1cnc[nH]1)NC(=O)[C@H](Cc1cnc[nH]1)NC(=O)[C@@H](N)C(C)C)C(=O)N[C@H](C(=O)N[C@@H](Cc1ccccc1)C(=O)N[C@@H](Cc1ccccc1)C(=O)N[C@@H](C)C(=O)N[C@@H](CCC(=O)O)C(=O)N[C@@H](CC(=O)O)C(=O)N[C@H](C(=O)NCC(=O)N[C@@H](CO)C(=O)N[C@@H](CC(N)=O)C(=O)N[C@@H](CCCCN)C(=O)O)C(C)C)C(C)C	1%	11%	10%	.	-3%
CCCCCCCCCCCCCCCC[n+]1ccc(C)c2ccccc21	.	.	.	79µM*	.
COc1ccccc1OCC(=O)Nc1cc(NC(=O)COc2ccccc2OC)cc(C(=O)O)c1	-7%	1%	.	1%	-2%
O=C(CC1NCCNC1=O)Nc1cccc(F)c1 (configuration not stated)	.	3%	.	11%	0%
Cc1ccc(-c2nc3ccccc3nc2-c2ccccc2)cc1	-8%	79µM*	.	2%	-8%
O=C1c2ccccc2C(=O)C12OC2c1cccc2ccccc12 (configuration not stated)	-8%	-5%	3%	-8%	18µM*
COc1cc2nc(N(C)C)nc(NC3CCN(C)CC3)c2cc1OC	.	.	.	28µM*	.
Cc1nnc(N2CCC(C(=O)NCc3ccc(F)cc3)CC2)c2nn(-c3ccc(Cl)cc3)c(C)c12	.	-6%	.	16%	-1%
COc1cc2nc(CCNCc3ccccc3)nc(NC3CCN(C)CC3)c2cc1OC	.	.	.	45µM*	.
CN1C(=O)S/C(=C/c2ccc(OCc3cccc(C(=O)O)c3)cc2)C1=O	-38%	.	.	10%	2%
Cc1csc(NC(=O)CCc2nc3ccccc3s2)n1	0%	5%	14%	3%	-3%
COc1ccc(C2=Nn3c(nnc3-c3ccccc3C(F)(F)F)SC2)cc1OCC1CC1	0%	.	.	.	.
COc1ccccc1NC(=O)CSCc1cc(=O)c2cccc(Cl)c2[nH]1	.	3%	.	-3%	-1%
O=C(N/N=C/c1ccccc1Br)c1ccc(CSc2cccc3cccnc23)cc1	2%	1%	-8%	3%	1%
SMILES	APEX1 inh	TDP1 block	RECQ1 inh	FEN1 inh	BLM inh
Nc1ccc(S(=O)(=O)NCC(=O)OC2CCOC2=O)cc1[N+](=O)[O-] (configuration not stated)	?	25µM*	.	8%	.
Cc1[nH]c2ccccc2c1C(=O)CNc1ccc(Br)cc1	.	.	.	-31%	.
O=C(O)[C@H](CC(=O)N1C[C@H]2CCCC[C@H]2C1)Cc1ccccc1	.	.	.	.	-10%
CCCCC(CC)COCCCN (configuration not stated)	3%	4%	2%	.	.
N#Cc1c(NC(=O)COC(=O)c2ccc(O)cc2O)sc2c1CCC2	12µM*	22µM*	.	-12%	.
N#C/C(=C\c1ccc(-c2ccc(C(=O)O)cc2)o1)C(=O)NCC1CCCO1 (configuration not stated)	?	56µM*	-5%	-15%	3%
O=C1CCCC(O)=C1N=Nc1c(Cl)cc(C(F)(F)F)cc1Cl	?	11%	13µM*	-25%	-8%
CN=c1scc(-c2ccccc2F)n1/N=C/c1ccc(O)c(O)c1O	10µM*	10%	7.9µM*	?	?
COC(C)=O	0%	8%	-6%	.	.
CNc1cccccc1=S	?	3.5µM*	?	-10%	-2%
CC(=O)NC(CC(=O)OCC(=O)c1ccc(NC(=O)CC(C)C)cc1)c1ccccc1 (configuration not stated)	?	45µM*	.	2%	.
CCCCCn1c(N)c(-c2nc3ccccc3o2)c2c([N+](=O)[O-])nn(C)c(=O)c21	7%	-5%	-1%	-1%	16µM*
CCN(Cc1cccc(S(=O)(=O)O)c1)c1ccc(C(=C2C=CC(=[N+](CC)Cc3cccc(S(=O)(=O)O)c3)C=C2)c2ccc(O)cc2S(=O)(=O)O)cc1	.	.	.	13µM*	.
Cc1oc2c(O)c(O)ccc2c(=O)c1-c1ccccc1	18%	5%	10µM*	-4%	-7%
CN(C)c1ccc(C(I)C(I)c2ccnc3ccccc23)cc1 (configuration not stated)	.	.	.	79µM*	.
CCCCC(CC)CNC(=O)CN(C)S(=O)(=O)c1ccc2c(c1)c(=O)n(C)c(=O)n2C (configuration not stated)	.	9%	.	10%	1%
N=c1nc(-c2ccccc2)n(-c2ccccc2)s1	.	.	.	89µM*	.
O=[N+]([O-])c1ccc2nc(-c3ccc(Cl)cc3)n(OCc3ccccc3)c2c1	-5%	2%	i	8%	-4%
COC(=O)C1=C[C@@H](C(=O)OC)C2C3=C(C(=O)[C@@]2(C)NC(=O)c2ccccc2)[C@H](c2ccccc2)n2c(=O)n(-c4ccccc4)c(=O)n2[C@@H]3C1 (some centres not stated)	-7%	6%	i	-8%	-2%
CC(C)(C)c1cccc(C2(O)C(=O)c3ccccc3C2=O)c1O	-8%	0%	i	-18%	-4%
Cc1cc(NS(=O)(=O)c2ccc(NC(=O)c3cc(-c4cccnc4)nc4ccc(Cl)cc34)cc2)no1	-5%	2%	-2%	?	0%
O=C1CCC/C(=N\NC(=O)c2ccc(CSc3cccc4cccnc34)cc2)C1	19%	9%	28µM*	3%	-13%
